{"source": "PubChem BioAssay AID1851", "about": "(National Center for Advancing Translational Sciences (NCATS), 2009)", "note": "Several values for one entry are separate records, joined by “and”; a condition that tells them apart may be missing. Identical values can stand only once. Among all 16,000 compounds or so, about 5,700 (36%) were called active. Not shown: some 24% with an inconclusive outcome. This is one part of the list. A number with no mark means an inactive call. The call rests on the fitted dose curve; in most records, active means well fitted curve in the direction sought with a large enough effect; inconclusive means small, poorly fitted or top-dose-only effect, or effect the other way; inactive means no such curve, though single readings can be large or run the other way. Peptide text beside a SMILES is read from it. * marks the point of attachment. PhAc = O=C(Cc1ccccc1)*; OBn = c1ccc(CO*)cc1", "data": [{"target": "Cytochrome P450 1A2 (Homo sapiens) (UniProt P05177)", "sequence (P05177 whole entry, looked up)": "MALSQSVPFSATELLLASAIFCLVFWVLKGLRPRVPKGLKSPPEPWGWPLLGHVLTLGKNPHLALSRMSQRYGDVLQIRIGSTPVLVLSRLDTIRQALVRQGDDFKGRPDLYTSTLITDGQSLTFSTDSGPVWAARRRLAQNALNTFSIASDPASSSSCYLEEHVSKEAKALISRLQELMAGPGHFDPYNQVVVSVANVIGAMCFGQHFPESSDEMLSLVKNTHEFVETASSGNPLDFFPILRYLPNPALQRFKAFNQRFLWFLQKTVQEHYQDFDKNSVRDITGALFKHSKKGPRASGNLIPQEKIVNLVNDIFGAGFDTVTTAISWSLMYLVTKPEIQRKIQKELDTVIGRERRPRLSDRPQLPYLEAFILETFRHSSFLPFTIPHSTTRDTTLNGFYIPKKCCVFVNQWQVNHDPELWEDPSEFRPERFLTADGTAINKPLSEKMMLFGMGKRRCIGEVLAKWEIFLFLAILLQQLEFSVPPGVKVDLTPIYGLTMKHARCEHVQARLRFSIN", "experiment": "Cytochrome panel assay with activity outcomes; on activity, negative = inhibition: on the % scale 0 is the no-effect control and ±100 the full control effect", "settings": "recombinant CYP, pro-luciferin dealkylation, luminescence, p450-cyp1a2; series mostly up to 57.1 µM", "values": [{"smiles": "CC(=O)N(CC(O)CN(C(C)=O)c1c(I)c(C(=O)NC[C@@H](O)CO)c(I)c(C(=O)NC[C@@H](O)CO)c1I)c1c(I)c(C(=O)NC[C@@H](O)CO)c(I)c(C(=O)NC[C@@H](O)CO)c1I", "AC50": "inactive"}, {"smiles": "CCCCCCCCCCC/C=C\\C(C)(C)/C=C\\CCCC(=O)O", "AC50": "39.8 µM (active)"}, {"smiles": "CO/N=C(\\C(=O)N[C@@H]1C(=O)N2C(C(=O)O)=C(COC(N)=O)CS[C@@H]12)c1ccco1", "activity, negative = inhibition": "-6.52% [at 25.6 µM]"}, {"smiles": "CCn1c2ccccc2c2nnc(NCCCO)nc21", "AC50": "1.58 µM (active)"}, {"smiles": "O=C(c1cc(C(F)(F)F)cc(C(F)(F)F)c1)N1CCC[C@@]2(CCN(c3ccncc3)C2)C1", "AC50": "inactive"}, {"smiles": "CN(C)c1nc(-c2cccc(NS(C)(=O)=O)c2)nc2ccccc12", "AC50": "0.501 µM (active)"}, {"smiles": "CS(=O)(=O)Nc1cccc(-c2nc(Nc3ccccc3)c3ccccc3n2)c1", "AC50": "0.794 µM (active)"}, {"smiles": "Cc1ccc(CNC(=O)CN2C(=O)COc3ccc(C)cc32)cc1", "AC50": "3.16 µM (active)"}, {"smiles": "C(=C1/CCCC2=C1Nc1ncnn1C2c1ccccc1)/c1ccccc1", "note": "(configuration not stated)", "AC50": "10 µM (active)"}, {"smiles": "Cc1ccc(C(=O)Cn2nnc3c(sc4nc5c(c(-c6ccccc6)c43)CCC5)c2=O)cc1", "AC50": "inactive"}, {"smiles": "O=C(Nc1ccc(Cl)cc1)NC1CCCCC1", "AC50": "inactive"}, {"smiles": "COc1cc2c(cc1OC)-c1cc3ccc(OC)c(OC)c3c[n+]1CC2", "AC50": "inactive"}, {"smiles": "CO[C@H]1COC(=O)CCC[C@H](C)[C@@H](OC)COC(=O)C/C=C\\[C@@H]1C", "activity, negative = inhibition": "-4.49% [at 11.4 µM]"}, {"smiles": "O=C(c1cnccn1)N1CCC[C@@]2(CCN(Cc3cc(C(F)(F)F)cc(C(F)(F)F)c3)C2)C1", "AC50": "inactive"}, {"smiles": "CCOc1ccc(N/N=C(/C#N)C(N)=O)cc1", "AC50": "5.01 µM (active)"}, {"smiles": "COC(=O)[C@@]1(Cc2ccc(OC)cc2)[C@H]2c3cc(C(=O)N4CCCC4)n(Cc4ccc(C(F)(F)F)nc4)c3C[C@H]2CN1C(=O)c1ccccc1", "AC50": "inactive"}, {"smiles": "Cc1cc(C(C#N)c2cccc(Cl)c2)n2ncnc2n1", "note": "(configuration not stated)", "AC50": "5.01 µM (active)"}, {"smiles": "CS(=O)(=O)Nc1cccc(-c2nc(Nc3ccc(F)cc3)c3ccccc3n2)c1", "AC50": "0.794 µM (active)"}, {"smiles": "CCOc1ccc(OCc2ccc(C(=O)NCc3cccnc3)o2)cc1", "AC50": "8.91 µM (active)"}, {"smiles": "C=CCNC(=O)c1onc(CSc2ccc(F)cc2)c1C(=O)O", "AC50": "inactive"}, {"smiles": "CC(O)CN(CCC(N)=O)CCC(N)=O", "note": "(configuration not stated)", "AC50": "inactive"}, {"smiles": "COc1cccc(CC(C(=O)Nc2cc(C)ccc2C)c2nn[nH]n2)c1OC", "note": "(configuration not stated)", "AC50": "3.16 µM (active)"}, {"smiles": "CC(=O)SC[C@@H](Cc1ccccc1)C(=O)NCC(=O)OCc1ccccc1", "AC50": "2.51 µM (active)"}, {"smiles": "O=C1CCCN1CC(O)CS(=O)(=O)c1ccccc1", "note": "(configuration not stated)", "AC50": "inactive"}, {"smiles": "N[C@H](CCC(=O)N[C@H](CSN=O)C(=O)NCC(=O)O)C(=O)O", "AC50": "inactive"}, {"smiles": "COc1cccc(-c2nc(Nc3ccncc3)c3ccccc3n2)c1", "AC50": "0.794 µM (active)"}, {"smiles": "Cc1nn(CC(=O)NCCN2CCOCC2)c(C)c1[N+](=O)[O-]", "AC50": "inactive"}, {"smiles": "OC1(c2ccc(OC(F)F)cc2)CSC(=Nc2cccnc2)N1C1CC1", "note": "(configuration not stated)", "AC50": "1.12 µM (active)"}, {"smiles": "O=c1cc(N2CCN(c3cccc(Cl)c3)CC2)[nH]c(=O)n1C1CCCCC1", "AC50": "inactive"}, {"smiles": "CCN(CC)S(=O)(=O)c1cccc(C(=O)N[C@H](C(=O)OCC(=O)NC(=O)NC)C(C)C)c1", "AC50": "inactive"}, {"smiles": "COCCCNCCCCOc1c(Cl)cc(C)cc1Br", "AC50": "0.562 µM (active)"}, {"smiles": "Cc1ccc(/C(O)=C2/C(=O)C(=O)N(CCCn3ccnc3)C2c2ccccn2)cc1", "note": "(configuration not stated)", "AC50": "inactive"}, {"smiles": "Cc1cnc(CNc2cc(-c3ccc(C(=O)N(C)C)cc3)ncn2)cn1", "AC50": "inactive"}, {"smiles": "COc1cccc(C2=NOC(C(=O)NCCN3CCOCC3)C2)c1", "note": "(configuration not stated)", "AC50": "inactive"}, {"smiles": "COc1ccc(NC(=O)c2ccc(C(=O)c3cc(OC)ccc3OC)cc2)cc1", "AC50": "inactive"}, {"smiles": "Nc1ccc(S(=O)(=O)c2ccc(NC(=O)c3cccnc3)cc2)cc1", "activity, negative = inhibition": "-21.1% [at 2.29 µM]"}, {"smiles": "CC[C@@]12CCCN3CCc4c(n(c5ccccc45)[C@](O)(C(=O)OC)C1)[C@H]32", "AC50": "inactive"}, {"smiles": "CN(C)c1ncc2nc(-c3ccc(F)cc3)c(=O)n(Cc3ccc(F)cc3)c2n1", "AC50": "inactive"}, {"smiles": "CCCn1c(=O)c2[nH]c(C3CCCC3)nc2n(CCC)c1=O", "AC50": "0.251 µM (active)"}, {"smiles": "CN(CC(=O)O)Cc1oc(CO)cc(=O)c1O", "activity, negative = inhibition": "-18.3% [at 11.4 µM]"}, {"smiles": "CCN(CC)CCCN(Cc1cc2ccc(C)c(C)c2[nH]c1=O)C(=O)NC1CCCCC1", "AC50": "inactive"}, {"smiles": "COC(=O)c1cc(C(=O)c2ccc(Cl)cc2Cl)cn1C", "AC50": "2.51 µM (active)"}, {"smiles": "Cc1cc(C)cc(-n2nnnc2-c2cn(C)nc2C(F)(F)F)c1", "AC50": "inactive"}, {"smiles": "CCCCCCC/C=C\\CCCCCCCCC(=O)O", "AC50": "31.6 µM (active)"}, {"smiles": "COCn1c2ccccc2c2nnc(C(C)=O)nc21", "activity, negative = inhibition": "-3.08% [at 11.4 µM] and -1.56% [at 11.4 µM]"}, {"smiles": "COc1ccc(Nc2ncc(C(=O)N3CCN(c4ccc(F)cc4)CC3)c3ccccc23)cc1", "AC50": "inactive"}, {"smiles": "CS(=O)(=O)Nc1cccc(-c2nc(Nc3ccncc3)c3ccccc3n2)c1", "AC50": "0.631 µM (active)"}, {"smiles": "CC(C)=CCC/C(C)=C/CO/N=C1/C[C@@H](O)[C@@H](O)[C@@H]2[C@@H]3C(=O)N(C[C@@H]4CCCO4)C(=O)[C@H]3CC[C@H]12", "activity, negative = inhibition": "-0.0642% [at 11.4 µM]"}, {"smiles": "CS(=O)(=O)Nc1cccc(-c2nccc(Nc3ccc(F)cc3)n2)c1", "AC50": "0.126 µM (active)"}, {"smiles": "CCc1cc2c(=O)c(-c3nc4ccccc4[nH]3)coc2cc1OC(=O)N1CCOCC1", "AC50": "inactive"}, {"smiles": "CNc1nc(-c2cccc(NS(C)(=O)=O)c2)nc2ccccc12", "AC50": "0.398 µM (active)"}, {"smiles": "O=C(CNC(=O)Cc1ccccc1)NCC(=O)OCc1ccccc1", "note": "(PhAc-Gly-Gly-OBn)", "AC50": "inactive"}, {"smiles": "O=C(O)c1cc2c(cc1S(=O)(=O)O)[C@H]1[C@@H]([C@H]3[C@H]2[C@@]2(Cl)C(Cl)=C(Cl)[C@]3(Cl)C2(Cl)Cl)[C@]2(Cl)C(Cl)=C(Cl)[C@@]1(Cl)C2(Cl)Cl", "activity, negative = inhibition": "-14.5% [at 11.4 µM]"}, {"smiles": "CN(Cc1ccco1)c1ccnc(-c2cccnc2)n1", "AC50": "0.794 µM (active)"}, {"smiles": "c1cc(CSSCc2ccncc2)ccn1", "AC50": "2 µM (active)"}, {"smiles": "COc1ccccc1NC(=O)c1nc[nH]c1C(=O)Nc1ccccc1OC", "AC50": "0.2 µM (active)"}, {"smiles": "NS(=O)(=O)c1ccc(NCc2cnc3ccccc3n2)cc1", "activity, negative = inhibition": "-18.2% [at 2.29 µM]"}]}]}
